A selection: hits, their analogues and other compounds. The true share with any hit is near 4.5%.
697 NFkB inh – inhibitors of PMA/ionomycin-induced NF-kB reporter, 697 cells, primary screen, B-cell NF-kB inhibitor project, cell-based, luminescence, uHTS; 697 B-cell NF-kB luciferase reporter, 16 h; inhibition, % at 4 µM; 330,000 compounds, 0.33% hits; in the data active means inhibition above about 35%
Mdm2-MdmX inh – inhibitors of human Mdm2-MdmX association, primary screen, cell-based, luminescence, split luciferase, SaOS-2, uHTS; SaOS-2 split-luciferase Mdm2/MdmX complementation; inhibition, % at 8 µM; 330,000 compounds, 3% hits; AID 485346, 2010;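 active means inhibition of at least 50% at 8 µM in the primary screen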
Target sequence (O15151 whole entry, looked up): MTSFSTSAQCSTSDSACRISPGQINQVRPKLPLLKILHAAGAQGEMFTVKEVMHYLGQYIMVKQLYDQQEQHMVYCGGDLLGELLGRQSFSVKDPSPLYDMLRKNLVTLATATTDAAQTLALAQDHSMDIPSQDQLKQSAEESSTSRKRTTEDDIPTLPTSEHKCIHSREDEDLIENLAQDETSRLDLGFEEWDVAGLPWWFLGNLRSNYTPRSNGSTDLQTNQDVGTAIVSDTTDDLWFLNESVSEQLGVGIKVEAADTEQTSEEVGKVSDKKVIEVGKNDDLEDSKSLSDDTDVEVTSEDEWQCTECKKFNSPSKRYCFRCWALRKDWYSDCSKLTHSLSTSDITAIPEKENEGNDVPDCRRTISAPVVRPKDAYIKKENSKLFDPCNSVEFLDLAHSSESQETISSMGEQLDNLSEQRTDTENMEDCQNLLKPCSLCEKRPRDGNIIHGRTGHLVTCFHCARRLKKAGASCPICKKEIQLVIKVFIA
Target sequence (Q00987 whole entry, looked up): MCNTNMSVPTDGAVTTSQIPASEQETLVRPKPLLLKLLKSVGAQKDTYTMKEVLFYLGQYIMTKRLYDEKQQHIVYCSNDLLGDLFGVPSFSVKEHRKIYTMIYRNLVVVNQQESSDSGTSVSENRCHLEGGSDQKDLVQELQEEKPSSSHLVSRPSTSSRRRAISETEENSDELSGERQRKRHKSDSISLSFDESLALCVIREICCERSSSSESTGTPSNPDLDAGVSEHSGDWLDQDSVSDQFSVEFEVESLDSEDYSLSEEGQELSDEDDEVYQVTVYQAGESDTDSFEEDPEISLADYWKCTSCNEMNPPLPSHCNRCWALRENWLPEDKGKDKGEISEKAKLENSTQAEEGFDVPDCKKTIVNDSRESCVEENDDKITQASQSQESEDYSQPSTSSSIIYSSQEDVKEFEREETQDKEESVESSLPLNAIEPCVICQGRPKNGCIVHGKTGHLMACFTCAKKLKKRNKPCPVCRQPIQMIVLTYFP
Gli-Sufu block – Gli-Sufu pathway antagonists, primary screen, luciferase luminescence, Sufu-KO-LIGHT cells, uHTS; AID 588413, 2011; Sufu-KO-LIGHT fibroblasts, Gli luciferase reporter luminescence; inhibition, % at 5 µM; 340,000 compounds, 0.74% hits;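 active means inhibition above about 55%, limit read from the data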
Jurkat NFkB inh – inhibitors of induced NF-kB luciferase reporter, primary screen, TCR NF-kB activation inhibitor project, cell-based, luminescence, uHTS | Jurkat, PMA/ionomycin-induced NF-kB luciferase reporter | inhibition, % at 4 µM | 330,000 compounds, 0.53% hits; in the data active means inhibition above about 50%
CSC inhib – cancer stem cell viability inhibitors, primary screen, luminescence; cancer stem cell-like cells viability; inhibition, % at 7.5 µM; 300,000 compounds, 1.1% hits; AID 2717, 2010; in the data active means inhibition above about 75%; inconclusive means no clear call, values can overlap the other calls; tested in HMLE shEcad cells
aSyn UTR inh – MLPCN primary screen, SNCA 5' untranslated region; alpha-synuclein 5'UTR reporter, inhibitor activity; inhibition, % (tested at 7.5 µM); 300,000 compounds, 0.82% hits; in the data active means inhibition above about 60%; inconclusive means no clear call, values can overlap the other calls;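 further: H4 neuroglioblastoma cells stably carrying SNCA 5'UTR luciferase fusion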
Mdm2-MdmX conf – Mdm2-MdmX complex disruptors, retested hits, confirmation, luminescence, single concentration; AID 489028, 2010; 10,000 compounds, 55% hits; shares compounds with Mdm2-MdmX inh; Mdm2-MdmX binding, luminescent assay; inhibition, % at 8 µM; in the data active means inhibition above about 40%
FLuc counter – full-length luciferase signal inhibition, confirmation, counter-screen for Mdm2/MdmX interaction inhibitor project, cell-based, single concentration, SaOS-2. shares compounds with Mdm2-MdmX inh. SaOS-2 full-length luciferase counterscreen, luminescence. inhibition, % at 8 µM. 6,200 compounds, 77% hits. AID 504607, 2011;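 active means mean inhibition at 8 µM reaching about 37%, which flags the compound as non-specific, limit read from the data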;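 further: p53-null SaOS-2 cells with luciferase driven by a doxycycline-inducible promoter; compound on cells about two nights before reading with doxycycline added after day one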
Large screens that a line does not name were inactive (follow-up assays come after a bar, where shown).

COc1cc(N)c(C(=O)c2nccc3cc(OC)c(OC)cc23)cc1OC	none
COc1ccccc1Nc1nc(N)nc(CCl)n1	Mdm2-MdmX inh 72 | Mdm2-MdmX conf 68 | FLuc counter 54
O=C(CCCN1C(=O)/C(=C\c2ccco2)SC1=S)Nc1ccc2ccccc2c1	Mdm2-MdmX inh 60.3, CSC inhib 86.2 | Mdm2-MdmX conf inactive | FLuc counter 98.2
Cc1cc(C(=O)CSc2ccccc2)cc(C)c1O	none
CCc1c(C)c2c(C)nn(-c3ccccc3)c2oc1=O	none
CC1COC(C)(CC(=O)NN2C(=O)c3ccccc3C2=O)O1 (stereo not drawn)	none (no result: CSC inhib)
CCC(C)Sc1ccc(-c2nc3cc(C)ccn3c2NC2CCCCC2)cc1 (stereo not drawn)	Mdm2-MdmX inh 85 (no result: CSC inhib, aSyn UTR inh) | Mdm2-MdmX conf inactive
O=C(CCSc1nc2ccccc2o1)Nc1ccccc1	none
Cc1nc(N2CCN(c3ccccn3)CC2)c2c(C)c(C(=O)Nc3c(F)cc(F)cc3Br)sc2n1	none
CN1CCN(C(=O)c2ccc3c(c2)N(Cc2cccc(Cl)c2)C(=O)c2ccccc2S3=O)CC1 (stereo not drawn)	none
Cc1cc(/C=C(\C#N)C(=O)N2CCOCC2)c(C)n1C1CCCC1	Mdm2-MdmX inh 63.7 | Mdm2-MdmX conf 68.4 | FLuc counter 158.5
COc1cccc(/C=N/NC(=O)c2ccc3nc[nH]c3c2)c1O	none
COc1cc2nc(Nc3ccc(C)c(Cl)c3)nc(N)c2cc1OC	Mdm2-MdmX inh 92.6, CSC inhib 105.9, aSyn UTR inh 98.5 | Mdm2-MdmX conf 66.0 | FLuc counter 87.8
COc1cccc(N2CCN(S(=O)(=O)c3ccc4c(c3)oc(=O)n4C)CC2)c1	none
C=CCn1c(C)cc(C(=O)CN2C(=O)NC3(CCCc4ccccc43)C2=O)c1C (stereo not drawn)	none
O=C(COc1ccccc1F)Nc1ccc(S(=O)(=O)Nc2nccs2)cc1	none
O=C(c1ccco1)N1CCN(C(=O)C2CCCc3c2[nH]c2ccc(Cl)cc32)CC1 (stereo not drawn)	Mdm2-MdmX inh 86.2 | Mdm2-MdmX conf 67.0 | FLuc counter inactive
O=C(CCCN1C(=O)/C(=C\c2cccc(Br)c2)SC1=S)Nc1cccnc1	Mdm2-MdmX inh 100.3 | Mdm2-MdmX conf 85.5 | FLuc counter inactive
Cc1c(C(C)C)c(=O)n(-c2ccc(S(=O)(=O)N3CCOCC3)cc2)n1C	none
COc1ccc(-c2cc3c(=O)n(CC(=O)Nc4ccc(C(C)=O)cc4)ncn3n2)cc1	Mdm2-MdmX inh 58 | Mdm2-MdmX conf inactive | FLuc counter 105
Cc1ccccc1OCc1n(CC(=O)OC2CC(C)CCC2C(C)C)c2ccccc2[n+]1C (stereo not drawn)	Mdm2-MdmX inh 65, aSyn UTR inh 85 | Mdm2-MdmX conf 99 | FLuc counter 60
Cc1ccccc1-c1cc(C(=O)NCc2cccc(C(F)(F)F)c2)n(CC2CC(c3cccnc3)=NO2)n1 (stereo not drawn)	none (no result: CSC inhib, aSyn UTR inh)
COc1ccc2c(c1)-c1c(ssc1=S)C(C)(C)N2C(=O)CSC1=NCCS1	Mdm2-MdmX inh 64.0 | Mdm2-MdmX conf inactive
Cc1onc(-c2ccccc2)c1C(=O)NC(=S)Nc1sc2c(c1C#N)CCCC2	none
O=C(C[C@H]1C[C@H](C(=O)N2CCCCC2)[C@@]2(CCc3ccccc3)c3[nH]c4ccc(Cl)cc4c3CCN2C1=O)NCc1cccc(C(F)(F)F)c1	Mdm2-MdmX inh 66.2 (no result: Jurkat NFkB inh, CSC inhib, aSyn UTR inh) | Mdm2-MdmX conf 61.5 | FLuc counter inactive
Cc1cccc(C)c1NC(=O)c1cc(S(=O)(=O)N2CCc3ccccc32)cn1C	none
CCCCOC(=O)CSc1nc(N)c(C#N)c(-c2ccc(OCC)cc2)c1C#N	none
Cc1c(C#N)c(NC(=O)CCl)n(Cc2ccccc2)c1C	Mdm2-MdmX inh 94.3 | Mdm2-MdmX conf 86.5 | FLuc counter 38.1
COc1ccccc1/C=C/C=C1\Oc2c(ccc(O)c2CN(C)C)C1=O	Mdm2-MdmX inh 61 | Mdm2-MdmX conf 43 | FLuc counter 44
c1ccc(Cc2nnc(N3CCCCC3)c3ccccc23)cc1	none
COc1ccc(C(=O)NCCNc2ccccc2[N+](=O)[O-])cc1	none
CCOc1ccc(CN(C(=O)c2ccccn2)c2ccc(OC)c(Cl)c2)cc1	none
COCC(C)n1c(C)cc(C(=O)COC(=O)c2c(NC(C)=O)sc(C)c2C)c1C (stereo not drawn)	none
Cc1ccc(NC(=O)CCc2c[nH]c3ccccc23)nc1	Mdm2-MdmX inh 83 (no result: CSC inhib) | Mdm2-MdmX conf 73 | FLuc counter 52
COc1ccc(Nc2nc(N3CCCC3)nc3ccccc23)c(OC)c1	Mdm2-MdmX inh 54 | Mdm2-MdmX conf inactive
O=C(CN1CCCC1)Nc1c(Cl)cccc1Cl	none
O=C(c1ccc2c(c1)[nH]c(=S)n1c3ccccc3nc21)N1CCN(c2cccc(Cl)c2)CC1	Mdm2-MdmX inh 85.1 | Mdm2-MdmX conf inactive
COc1cccc(/C=N/NC(=O)c2cc3c(OC)ccc(OC)c3[nH]2)c1O	Mdm2-MdmX inh 62, CSC inhib 103 | Mdm2-MdmX conf 63 | FLuc counter 38
CCOC(=O)c1nnn2c1nc(Nc1cccc(C(F)(F)F)c1)c1ccccc12	Mdm2-MdmX inh 82.1 | Mdm2-MdmX conf inactive
CCCc1cc(C(=O)Nc2cccnc2Cl)no1	none
O=C(CCCN1C(=O)/C(=C\c2cccs2)SC1=S)Nc1cccnc1	Mdm2-MdmX inh 78.4 | Mdm2-MdmX conf 79.5 | FLuc counter inactive
Cc1c(O)ccc(/C=N/Nc2nc(-c3cccnc3)nc3ccccc23)c1O	Mdm2-MdmX inh 66 | Mdm2-MdmX conf 59 | FLuc counter 70
CCOc1ccc(C(=O)/C=C/c2cc(OC)c(OC)c(OC)c2)cc1	Mdm2-MdmX inh 63 | Mdm2-MdmX conf 55 | FLuc counter 49
CC(C)N(C(=O)[C@H]1C[C@H](CC(=O)NCC23CC4CC(CC(C4)C2)C3)C(=O)N2CCc3c([nH]c4ccc(Cl)cc34)[C@]12C)C(C)C	Mdm2-MdmX inh 92.1 (no result: Jurkat NFkB inh, CSC inhib, aSyn UTR inh) | Mdm2-MdmX conf 49.8 | FLuc counter 72.5

Assay outcomes as filed in PubChem.
